Results as given in PubChem BioAssay (Tox21).
“And” between values parts separate entries of the source, which are not always exact repeats. Equal entries are not always repeated. Inconclusive results are not listed. A call without a number means that no potency is given here. Some compounds were tested as several samples or in several runs, with calls that do not always agree. The source made the active and inactive calls. Calls come from the whole dose curve; as a rule, active = well fitted cell-killing curve with a large enough effect in the repeat runs; inconclusive = weak or mixed curves, or effect the other way; inactive = no such curve, though single readings can be large or run the other way.

assay: qHTS assay to identify small molecule antagonists of the glucocorticoid receptor (GR) signaling pathway - cell viability counter screen (AID 720693); settings: GR-bla HeLa viability, CellTiter-Glo luminescence, 18 h, with 5 nM dexamethasone present; series mostly up to 58.5 µM; note: nearly all actives have a fitted effect of over 55% in size
Potency is the fitted concentration of half-maximal effect.

| Structure (SMILES) | Potency |
| --- | --- |
| OC[C@@H](O)[C@@H](O)[C@H](O)[C@H](O)CO | inactive |
| NC(=O)NO | inactive |
| Cc1cnc(NC(=O)C2=C(O)c3ccccc3S(=O)(=O)N2C)s1 | inactive |
| C1CNCCN1 | inactive |
| N[C@@H](Cc1c[nH]c2ccccc12)C(=O)O | inactive |
| O=C1CCCCCN1 | inactive |
| CO[C@H]1C=CO[C@@]2(C)Oc3c(C)c(O)c4c(O)c(c(/C=N/N5CCN(C)CC5)c(O)c4c3C2=O)NC(=O)/C(C)=C\C=C[C@H](C)[C@H](O)[C@@H](C)[C@@H](O)[C@@H](C)[C@H](OC(C)=O)[C@@H]1C | inactive |
| Cc1ccc(O)c(-n2nc3ccccc3n2)c1 | inactive |
| O=C(O)CN(CC(=O)O)CC(=O)O | inactive |
| NC(=O)N/N=C/c1ccc([N+](=O)[O-])o1 | inactive |
| C#C[C@]1(O)CC[C@H]2[C@@H]3CCC4=CC(=O)CC[C@@H]4[C@H]3CC[C@@]21CC | inactive |
| Cc1cccc2ccccc12 | inactive |
| COC1=CC(=O)C[C@@H](C)[C@]12Oc1c(Cl)c(OC)cc(OC)c1C2=O | inactive |
| N[C@@H](Cc1c[nH]c2ccc(O)cc12)C(=O)O | inactive |
| CCCCCCCC(=O)OCC(O)CO (configuration not stated) | inactive |
| CC1=C(/C=C/C(C)=C/C=C/C(C)=C/C(=O)O)C(C)(C)CCC1 | inactive |
| COc1ccc(C(=O)c2ccccc2)c(O)c1 | inactive |
| O=C(O)Cc1cccc2ccccc12 | inactive |
| C=C(C)OC(C)=O | inactive |
| NC(=O)c1ccc([N+](=O)[O-])cc1Cl | inactive |
| CCCCOC(=O)CCCCCCCCC(=O)OCCCC | inactive |
| NC(N)=NC(N)=NCCc1ccccc1 | inactive |
| C[C@]12C[C@H](O)[C@H]3[C@@H](CCC4=CC(=O)CC[C@@]43C)[C@@H]1CC[C@@H]2C(=O)CO | inactive |
| CCCCCCCCOc1ccc(C(=O)c2ccccc2)c(O)c1 | inactive |
| C[C@]12CC[C@@H]3c4ccc(O)cc4CC[C@H]3[C@@H]1CCC2=O | inactive |
| O=[N+]([O-])c1ccc(O)cc1 | inactive |
| CC(=O)/C=C/C1=C(C)CCCC1(C)C | inactive |
| CC(C)(C)CC(C)(C)c1ccc(O)c(-n2nc3ccccc3n2)c1 | 49.7 µM (active) |
| C=C(C)C(N)=O | inactive |

assay: qHTS assay for identifying genotoxic compounds that show differential cytotoxicity against isogenic chicken DT40 cell lines with known DNA damage response pathways - wild type cell line (AID 743012); settings: DT40 wild type chicken cells viability, CellTiter-Glo, 40 h; series mostly up to 68.4 µM; note: nearly all actives have a fitted effect of over 60% in size
Outline: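 CellTiter-Glo luminescence readout of viability in wild type DT40 cells after 40 h compound exposure at 37 C/5% CO2; 300 cells/well; reagent incubated 30 min at room temperature before reading.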

| Structure (SMILES) | Potency |
| --- | --- |
| OC[C@@H](O)[C@@H](O)[C@H](O)[C@H](O)CO | inactive |
| NC(=O)NO | inactive |
| Cc1cnc(NC(=O)C2=C(O)c3ccccc3S(=O)(=O)N2C)s1 | 26.6 µM (active) and inactive and 6.86 µM (active) |
| C1CNCCN1 | inactive |
| N[C@@H](Cc1c[nH]c2ccccc12)C(=O)O | inactive |
| O=C1CCCCCN1 | inactive |
| CO[C@H]1C=CO[C@@]2(C)Oc3c(C)c(O)c4c(O)c(c(/C=N/N5CCN(C)CC5)c(O)c4c3C2=O)NC(=O)/C(C)=C\C=C[C@H](C)[C@H](O)[C@@H](C)[C@@H](O)[C@@H](C)[C@H](OC(C)=O)[C@@H]1C | 21.1 µM (active) and 31 µM (active) |
| Cc1ccc(O)c(-n2nc3ccccc3n2)c1 | inactive |
| O=C(O)CN(CC(=O)O)CC(=O)O | inactive |
| NC(=O)N/N=C/c1ccc([N+](=O)[O-])o1 | inactive and 30.6 µM (active) |
| C#C[C@]1(O)CC[C@H]2[C@@H]3CCC4=CC(=O)CC[C@@H]4[C@H]3CC[C@@]21CC | inactive and 24.3 µM (active) |
| Cc1cccc2ccccc12 | inactive |
| COC1=CC(=O)C[C@@H](C)[C@]12Oc1c(Cl)c(OC)cc(OC)c1C2=O | 26.6 µM (active) and 54 µM (active) and 27.3 µM (active) |
| N[C@@H](Cc1c[nH]c2ccc(O)cc12)C(=O)O | inactive |
| CCCCCCCC(=O)OCC(O)CO (configuration not stated) | inactive |
| CC1=C(/C=C/C(C)=C/C=C/C(C)=C/C(=O)O)C(C)(C)CCC1 | 33.5 µM (active) and 54.4 µM (active) |
| COc1ccc(C(=O)c2ccccc2)c(O)c1 | inactive |
| O=C(O)Cc1cccc2ccccc12 | inactive |
| C=C(C)OC(C)=O | inactive |
| NC(=O)c1ccc([N+](=O)[O-])cc1Cl | inactive |
| CCCCOC(=O)CCCCCCCCC(=O)OCCCC | inactive |
| C[C@]12C[C@H](O)[C@H]3[C@@H](CCC4=CC(=O)CC[C@@]43C)[C@@H]1CC[C@@H]2C(=O)CO | inactive |
| C#C[C@]1(O)CC[C@H]2[C@@H]3CCc4cc(O)ccc4[C@H]3CC[C@@]21C | 18.8 µM (active) and 48.2 µM (active) and 13.7 µM (active) |
| CCCCCCCCOc1ccc(C(=O)c2ccccc2)c(O)c1 | inactive |
| O=[N+]([O-])c1ccc(O)cc1 | 27.3 µM (active) and 61.1 µM (active) |
| CC(=O)/C=C/C1=C(C)CCCC1(C)C | inactive |
| CC(C)(C)CC(C)(C)c1ccc(O)c(-n2nc3ccccc3n2)c1 | inactive |
| C=C(C)C(N)=O | inactive |
